# Hit rate of the full screen: of about 38,000 compounds, about 1,200 (3.2%) showed an effect of 50% or more. The median lay at about -58%. Many of the other results were omitted from the sample, so strong results are more common in it than they were.
# System: Plasmodium falciparum
# Experiment: Calibr Malaria Delayed Death Assay SOP
# Assay type: functional, organism-based
# Design: scale not given: in the data most compounds retested in dose-response had high values
# Details: concentration 4.99e-06 (unit not given; other assays of the set use mol/L)
row,SMILES,Percent Effect
1,Cc1cc(C)n(Cc2ccc(-c3noc(C(=O)NCCO)n3)cc2)n1,-66.65%
2,COCCCN1CCC(NC2CSCCc3ccccc32)CC1 (centres undefined),-4.969%
3,Cc1ncc(CN2CCC(c3ccnn3C)CC2)n1-c1ccccc1,30.79%
4,CCC1C(=O)NCCN1c1ccnc(C(C)(C)C)n1 (centres undefined),-75.62%
5,c1ccc2c3c([nH]c2c1)CN(Cc1cc2n(n1)CCNC2)CC3,44.64%
6,Cc1ccc(NC(C(N)=O)c2ccc(F)cc2)cc1 (centres undefined),-42.35%
7,CCN(CC)CC1CN(Cc2nccs2)Cc2nccn2C1.O=C(O)C(F)(F)F.O=C(O)C(F)(F)F (centres undefined),18.43%
8,CC(C)NC(=O)[C@H](C)NC(=O)N1CCN(c2ccc(Cl)cc2)CC1,-40.36%
9,O=C(O)C(F)(F)F.O=C(O)C(F)(F)F.c1csc(CN2CCCC3(COCCN(c4cnccn4)C3)C2)c1 (centres undefined),45.61%
10,CN1CCN(c2ccc(Br)cc2NC(=O)c2ccco2)CC1,52.34%
11,CCOc1cccc(CNc2ccccc2Cl)c1O,-149%
12,Cc1cccc(NC(=O)c2sc(C)nc2C)n1,-70.67%
13,Cc1nccn1-c1ccc(C(C)NCc2ncc[nH]2)cc1 (centres undefined),-35.75%
14,Cn1cccc1C(=O)N1CCCn2nc(CCC(=O)NC3CC3)cc2C1,-14.31%
15,Cc1ccc(C(=O)N2CCCCC2CN(C)C)cc1 (centres undefined),-61.09%
16,Cc1noc(C)c1CCCNc1cnccn1,-49.46%
17,Cn1cc(NS(=O)(=O)CC2CCCCO2)cn1 (centres undefined),-113.3%
18,CN(Cc1ccccc1)CC1CC2(CO1)CN(Cc1nccs1)C2 (centres undefined),3.92%
19,N#Cc1cccc(CNC(=O)Nc2cccnc2N2CCCC2)c1,-57.4%
20,CCn1ccnc1CNCc1ccc(C)cc1OC(C)(C)C,21.04%
21,CN(C)C(=O)C1CCCN1CCCNC(=O)Cc1ccccc1F (centres undefined),-2.997%
22,c1cnc(N2CCCC(c3n[nH]c4ncccc34)C2)nc1 (centres undefined),-55.39%
23,CN1CCC(N(Cc2ccco2)S(=O)(=O)c2ccc(Cl)cc2)CC1,54.64%
24,Cc1cc(N2CCC(O)CC2)nc(C)n1,-73.43%
25,COCC(=O)NC1CC2(CCN(CCF)CC2)Oc2ccccc21.O=C(O)C(F)(F)F (centres undefined),-129.2%
26,Cn1cc(CN2CCCC23CCN(c2nc4ccccc4s2)CC3)cn1,50.94%

row,SMILES,Percent Effect
1,Cc1cnn(CCCNC(=O)NCCS(=O)(=O)Nc2ccccc2)c1,-111.9%
2,O=C(COc1cccc2c1CCC2=O)NCCOc1ccccc1,-101.5%
3,Cc1nc(O)cc(C2CCCN(Cc3c(Cl)cncc3Cl)C2)n1 (centres undefined),-29.03%
4,C[C@]1(O)CN(Cc2cscn2)CC[C@@H]1Oc1cccc(F)c1,-10.93%
5,Cc1cnc(CN(C)C2CCN(Cc3nc4c(F)cccc4[nH]3)C2)o1 (centres undefined),-76.29%
6,CCc1[nH]c2c(CNc3nc(C)cc(NC)n3)cc(C)cc2c1C,88.9%
7,Cc1ccc(N2CC[C@H](OCC3CC3)[C@@H]2Cc2cccnc2)nn1.O=C(O)C(F)(F)F,-86.08%
8,Clc1cccc(N2CCC(NCc3cc[nH]n3)C2)c1 (centres undefined),-43.41%
9,CC1CCN(C(CNC(=O)CCn2cccn2)c2cccs2)CC1 (centres undefined),-77%
10,COCCN1CCC(NCc2cccc(F)c2)C1 (centres undefined),-58.84%
11,CCn1cnnc1CNC(=O)N1CCN(CC(C)C)CC1,-55.6%
12,N#CC1(C(=O)N2CCOC(c3ccc(F)cc3)C2)CCCC1 (centres undefined),-26.56%
13,COCC(c1ccccn1)N(C)C(=O)c1cc(-c2ccccc2O)n[nH]1 (centres undefined),-47.61%
14,Cc1cc(C)n(C2CN(CC(O)Cn3cccn3)C2)n1 (centres undefined),-132.3%
15,COc1ccc(S(=O)(=O)N2C[C@@H]3CN(C)CCO[C@@H]3C2)cc1,58.7%
16,CCN(CC)C(CNS(=O)(=O)c1ccc(C(=O)NC)cc1)c1ccco1 (centres undefined),-34.47%
17,Cn1cc(CN2CCc3ccc(=O)n(Cc4ccncc4)c3CC2)cn1.O=C(O)C(F)(F)F.O=C(O)C(F)(F)F,-100.7%
18,COCc1nnc(NC(=O)CN2C(=O)c3ccccc3NC2C(C)C)s1 (centres undefined),-66.52%
19,COCC1CC2(CCN(Cc3ccoc3)CC2)CN1Cc1ccccn1 (centres undefined),55.13%
20,Cc1cc(Cl)cc(C)c1CNC1CCN(CC(=O)N(C)C)CC1,52.71%
21,Cc1cc(N2Cc3cnn(CCO)c3C2)nc(-c2ccccc2O)n1,-189%
22,COc1ccc(C[C@H]2CN(Cc3ccoc3)CC[C@@H]2OC)cc1.O=C(O)C(F)(F)F,63.43%
23,CN1CCCC(CNC(=O)CN(C)S(=O)(=O)c2cccnc2)C1 (centres undefined),-82.06%
24,Cc1cc(=O)n(C)cc1NC(=O)Cc1cccc(F)c1,-34.19%
25,O=C(O)C(F)(F)F.O=C(O)C(F)(F)F.O=C1COC2(CCN(Cc3cccnc3)CC2)CN1c1ccccc1,-17.97%
26,Cc1cnccc1CN1CC[C@H](Oc2cccc(F)c2)[C@@](C)(O)C1,79.24%

row,SMILES,Percent Effect
1,CN1CC2(CCN(c3ncnc4c3CCNC4)CC2)OC1=O,-26.92%
2,Cc1nc2c(c(N(C)CC3Cc4ccccc4CN3C)n1)CCNCC2 (centres undefined),41.97%
3,CC(C)(C)[S+]([O-])CCNC(=O)c1ccc(Cl)c2cccnc12 (centres undefined),-47.19%
4,CCCN1CCc2nc(N3CCOCC3)nc(NC(C)C)c2C1,-40.15%
5,CCC(NC(=O)CNCC(F)(F)F)c1cc(F)ccc1F (centres undefined),-157%
6,Cn1ccc(C(=O)NCc2ccccc2CN2CCCCC2)cc1=O,-63.4%
7,Cc1nn(C)c2ncc(NC(=O)N3CCCCCC3)cc12,-40.12%
8,CC(Cn1cccn1)NC(=O)N(C)Cc1ccsc1 (centres undefined),-57.89%
9,Cc1cccc(CN2CCC3(CCCN(Cc4cnn(C)c4)C3)C2)n1.O=C(O)C(F)(F)F.O=C(O)C(F)(F)F (centres undefined),-27.4%
10,CC1CCN(C(=O)C2CCN(c3ccc(Cl)cc3C#N)CC2)CC1,59.54%
11,COc1ncccc1CNC(=O)C1=NN(c2ccccc2)C(=O)CN1,-51.2%
12,CCc1[nH]c2c(CNc3cncc(C(=O)N(C)C)n3)cc(C)cc2c1C,-71.53%
13,NC(CC1CCCC1)c1ccc(Oc2ccccc2)cc1 (centres undefined),80.17%
14,Cc1cnc(C(=O)NCC(c2ccc(C)o2)N2CCOCC2)cn1 (centres undefined),-124.5%
15,CS(=O)(=O)Nc1nn(Cc2ccc(F)cc2)cc1Br,-19.12%
16,Cn1nnc(NCc2ccc(OCc3ccc(Cl)cc3)cc2)n1,-71.17%
17,NS(=O)(=O)c1cnn(CCC(=O)N(Cc2ccccc2)C2CC2)c1,-42.03%
18,CC(C)(C)n1cc(C2=CCN(CCc3ccccn3)CC2)cn1,43.76%
19,CS(=O)(=O)c1ccccc1-n1cc(NC(=O)CC2C=CCC2)cn1 (centres undefined),-87.45%
20,O=C(NCC(O)COc1ccc(C(F)(F)F)cc1)Nc1nncs1 (centres undefined),-99.86%
21,NC(=O)c1cc(NC(=O)NCCc2cc(F)cc(F)c2)ccc1F,-73.47%
22,O=c1n(Cc2ccccc2F)nc2ncccn12,-19.66%
23,CC(C)(C)c1nccc(N2CCN(C3CCS(=O)(=O)C3)CC2)n1 (centres undefined),-36.45%
24,Cc1nc2c(c(N(C)Cc3ccccc3-n3cccn3)n1)CCNCC2,-7.146%
25,CN(Cc1ccncc1)C1COC2(CCN(Cc3ccco3)CC2)C1.O=C(O)C(F)(F)F.O=C(O)C(F)(F)F.O=C(O)C(F)(F)F (centres undefined),-70.95%
26,Cc1ccc([C@]2(O)CC[C@H]3CN(Cc4ccc(Cl)cc4Cl)C[C@H]32)nc1,64.98%

row,SMILES,Percent Effect
1,FC(F)(F)c1ccc(-c2cc(NC3CCNCC3)nc3[nH]ccc23)nc1,-115.3%
2,CC(Nc1nc(-c2ccncc2)nc2c1CCNC2)c1ccccc1 (centres undefined),70.67%
3,c1cnn(CCNCc2cnc(N3CCCC3)nc2)c1,-23.83%
4,Cc1ccc(N2CCO[C@H]3CN(Cc4cccs4)C[C@H]32)nn1.O=C(O)C(F)(F)F.O=C(O)C(F)(F)F,-16.91%
5,Cc1cc(C)c2nc(C)cc(C(=O)NC(C)c3nnn[nH]3)c2c1 (centres undefined),-3.579%
6,Cn1c2c(c(=O)n1C)CN(C(=O)c1cccc(F)c1)CCC2,-64.91%
7,Cc1ccc(F)c(S(=O)(=O)N2CCCC2c2ccncc2)c1 (centres undefined),-74.84%
8,CN(C)c1ccc(C(=O)N2CCN(Cc3cscn3)CC2)cc1F,-147.3%
9,Cc1nc(CN2CCCC(NCCOc3ccccc3)C2)no1 (centres undefined),-60.44%
10,COc1cc(F)ccc1-c1cc(N)ccn1,50.95%
11,COC[C@H](C)Nc1cc(C)c2ccc(SC)cc2n1,74.39%
12,CN(CCc1ccncc1)Cc1nccn1Cc1ccccc1,39.55%
13,Cc1nc(CN2CCCC(NCc3ccc4ccccc4c3)C2)no1 (centres undefined),-12.45%
14,Cc1ccc(OCCN(C)C2CCOC2=O)cc1 (centres undefined),-120.6%
15,O=C(CN1CC(c2ccccc2)CC1=O)N1CCN(c2nccs2)CC1 (centres undefined),-33.46%
16,Cc1cc(CN(C)C2CCCN(Cc3noc(C)n3)C2)no1 (centres undefined),-96.62%
17,COc1ccc2nnc(CCC(=O)Nc3nc4c(s3)CCC4)n2n1,-9.679%
18,CC1CCN(CCNC(=O)c2sccc2C2CC2)CC1,-42.92%
19,Cc1cc(C[S+]([O-])CC(=O)NCc2ccccc2)no1 (centres undefined),-44.89%
20,CCOc1ncccc1CNS(=O)(=O)c1ccc2c(c1)CCO2,-29.02%
21,CS(=O)(=O)C1(CNCc2cccc(-n3cccn3)c2)CCOCC1,-93.15%
22,Cc1cc(C(=O)N2CCc3nc(N4CCOCC4)nc(C)c3C2)c(C)o1.O=CO,-46.43%
23,O=C(CCN1CCCC1c1cccc(F)c1)N1CCc2sccc2C1 (centres undefined),40.53%
24,Cc1nc(CCCC(=O)Nc2cccc(N3CCNC3=O)c2)cs1,-207.5%
25,O=C(COc1coc(CN2CCCCC2)cc1=O)Nc1ccccc1Cl,-97.93%
26,Cc1ccc(O)c(CNC2CCc3nc(C)nn3C2)n1 (centres undefined),-50.72%
